Key:
[1] = tested on: Proto-oncogene tyrosine-protein kinase receptor Ret (Homo sapiens), P07949 [Y791F]; conditions: at 1 µM
[2] = biological target: Macrophage-stimulating protein receptor (Homo sapiens) (UniProt Q04912); conditions: at 0.1 µM
[3] = biological target: Macrophage-stimulating protein receptor (Homo sapiens) (UniProt Q04912); conditions: at 1 µM
[4] = biological target: Proto-oncogene tyrosine-protein kinase ROS (Homo sapiens) (UniProt P08922); conditions: at 0.1 µM
[5] = biological target: Proto-oncogene tyrosine-protein kinase ROS (Homo sapiens) (UniProt P08922); conditions: at 1 µM
[6] = biological target: Proto-oncogene tyrosine-protein kinase Src (Homo sapiens) (UniProt P12931); conditions: at 0.1 µM
[7] = biological target: Proto-oncogene tyrosine-protein kinase Src (Homo sapiens) (UniProt P12931); conditions: at 1 µM
[8] = biological target: Tyrosine-protein kinase Srms (Homo sapiens) (UniProt Q9H3Y6); conditions: at 0.1 µM
[9] = biological target: Tyrosine-protein kinase Srms (Homo sapiens) (UniProt Q9H3Y6); conditions: at 1 µM
[10] = biological target: Tyrosine-protein kinase SYK (Homo sapiens) (UniProt P43405); conditions: at 0.1 µM
[11] = biological target: Tyrosine-protein kinase SYK (Homo sapiens) (UniProt P43405); conditions: at 1 µM
[12] = biological target: T1, Tyrosine-protein kinase Tec (Homo sapiens) (UniProt P42680); conditions: at 0.1 µM
T1 sequence (whole entry): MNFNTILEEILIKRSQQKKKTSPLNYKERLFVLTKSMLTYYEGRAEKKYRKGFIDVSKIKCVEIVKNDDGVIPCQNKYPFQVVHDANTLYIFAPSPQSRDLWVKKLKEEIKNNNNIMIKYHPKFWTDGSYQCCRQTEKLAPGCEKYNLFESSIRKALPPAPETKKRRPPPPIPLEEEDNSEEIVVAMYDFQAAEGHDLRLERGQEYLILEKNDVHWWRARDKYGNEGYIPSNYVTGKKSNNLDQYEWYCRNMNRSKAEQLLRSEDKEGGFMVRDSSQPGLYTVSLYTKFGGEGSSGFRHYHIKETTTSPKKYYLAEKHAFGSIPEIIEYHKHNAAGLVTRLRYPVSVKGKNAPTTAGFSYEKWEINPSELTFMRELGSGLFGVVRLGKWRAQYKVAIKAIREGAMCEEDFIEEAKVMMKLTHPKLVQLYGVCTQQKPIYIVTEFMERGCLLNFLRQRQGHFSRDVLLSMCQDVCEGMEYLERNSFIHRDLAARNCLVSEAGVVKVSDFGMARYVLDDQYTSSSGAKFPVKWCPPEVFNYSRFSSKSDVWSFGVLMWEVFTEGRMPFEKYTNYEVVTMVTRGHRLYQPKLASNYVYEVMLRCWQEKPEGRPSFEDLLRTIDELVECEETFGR

[13] = biological target: T1, Tyrosine-protein kinase Tec (Homo sapiens); conditions: at 1 µM
[14] = biological target: Angiopoietin-1 receptor (Homo sapiens) (UniProt Q02763); conditions: at 0.1 µM
[15] = biological target: Angiopoietin-1 receptor (Homo sapiens) (UniProt Q02763); conditions: at 1 µM
[16] = biological target: T2, Non-receptor tyrosine-protein kinase TNK1 (Homo sapiens) (UniProt Q13470); conditions: at 0.1 µM
T2 sequence (whole entry): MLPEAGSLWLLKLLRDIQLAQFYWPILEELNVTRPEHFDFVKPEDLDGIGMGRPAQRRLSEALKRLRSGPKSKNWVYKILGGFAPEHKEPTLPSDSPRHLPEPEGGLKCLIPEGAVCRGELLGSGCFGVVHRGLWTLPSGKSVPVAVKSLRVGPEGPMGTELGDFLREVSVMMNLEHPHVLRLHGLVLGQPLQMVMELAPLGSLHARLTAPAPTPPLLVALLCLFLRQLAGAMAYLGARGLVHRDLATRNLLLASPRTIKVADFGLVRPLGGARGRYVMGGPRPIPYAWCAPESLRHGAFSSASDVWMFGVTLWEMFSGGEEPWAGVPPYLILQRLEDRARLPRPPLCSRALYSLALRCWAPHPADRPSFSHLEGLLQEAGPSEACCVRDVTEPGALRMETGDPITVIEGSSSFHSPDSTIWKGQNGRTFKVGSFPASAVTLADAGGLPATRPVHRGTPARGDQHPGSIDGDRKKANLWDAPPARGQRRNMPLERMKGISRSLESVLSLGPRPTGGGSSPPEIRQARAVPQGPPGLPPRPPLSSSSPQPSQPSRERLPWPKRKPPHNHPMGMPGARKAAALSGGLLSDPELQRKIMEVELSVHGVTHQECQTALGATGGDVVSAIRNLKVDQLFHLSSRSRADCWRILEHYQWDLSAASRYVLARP

[17] = biological target: T2, Non-receptor tyrosine-protein kinase TNK1 (Homo sapiens); conditions: at 1 µM
[18] = biological target: Activated CDC42 kinase 1 (Homo sapiens) (UniProt Q07912); conditions: at 0.1 µM
[19] = biological target: Activated CDC42 kinase 1 (Homo sapiens) (UniProt Q07912); conditions: at 1 µM
[20] = biological target: High affinity nerve growth factor receptor (Homo sapiens) (UniProt P04629); conditions: at 0.1 µM;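 note: each value is a mean of replicate percent inhibition readings against TRKA kinase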

Macrophage-stimulating protein receptor (Homo sapiens), sequence (Q04912 25-304 limits assumed): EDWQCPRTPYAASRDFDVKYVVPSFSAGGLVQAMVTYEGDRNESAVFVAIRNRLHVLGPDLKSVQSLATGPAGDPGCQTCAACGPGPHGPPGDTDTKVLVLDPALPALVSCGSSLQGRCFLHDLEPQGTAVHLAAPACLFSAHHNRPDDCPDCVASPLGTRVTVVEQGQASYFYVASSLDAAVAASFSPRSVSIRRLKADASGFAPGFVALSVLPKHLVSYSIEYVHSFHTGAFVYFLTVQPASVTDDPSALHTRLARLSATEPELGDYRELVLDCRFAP
Macrophage-stimulating protein receptor (Homo sapiens), sequence (Q04912 310-1400 limits assumed): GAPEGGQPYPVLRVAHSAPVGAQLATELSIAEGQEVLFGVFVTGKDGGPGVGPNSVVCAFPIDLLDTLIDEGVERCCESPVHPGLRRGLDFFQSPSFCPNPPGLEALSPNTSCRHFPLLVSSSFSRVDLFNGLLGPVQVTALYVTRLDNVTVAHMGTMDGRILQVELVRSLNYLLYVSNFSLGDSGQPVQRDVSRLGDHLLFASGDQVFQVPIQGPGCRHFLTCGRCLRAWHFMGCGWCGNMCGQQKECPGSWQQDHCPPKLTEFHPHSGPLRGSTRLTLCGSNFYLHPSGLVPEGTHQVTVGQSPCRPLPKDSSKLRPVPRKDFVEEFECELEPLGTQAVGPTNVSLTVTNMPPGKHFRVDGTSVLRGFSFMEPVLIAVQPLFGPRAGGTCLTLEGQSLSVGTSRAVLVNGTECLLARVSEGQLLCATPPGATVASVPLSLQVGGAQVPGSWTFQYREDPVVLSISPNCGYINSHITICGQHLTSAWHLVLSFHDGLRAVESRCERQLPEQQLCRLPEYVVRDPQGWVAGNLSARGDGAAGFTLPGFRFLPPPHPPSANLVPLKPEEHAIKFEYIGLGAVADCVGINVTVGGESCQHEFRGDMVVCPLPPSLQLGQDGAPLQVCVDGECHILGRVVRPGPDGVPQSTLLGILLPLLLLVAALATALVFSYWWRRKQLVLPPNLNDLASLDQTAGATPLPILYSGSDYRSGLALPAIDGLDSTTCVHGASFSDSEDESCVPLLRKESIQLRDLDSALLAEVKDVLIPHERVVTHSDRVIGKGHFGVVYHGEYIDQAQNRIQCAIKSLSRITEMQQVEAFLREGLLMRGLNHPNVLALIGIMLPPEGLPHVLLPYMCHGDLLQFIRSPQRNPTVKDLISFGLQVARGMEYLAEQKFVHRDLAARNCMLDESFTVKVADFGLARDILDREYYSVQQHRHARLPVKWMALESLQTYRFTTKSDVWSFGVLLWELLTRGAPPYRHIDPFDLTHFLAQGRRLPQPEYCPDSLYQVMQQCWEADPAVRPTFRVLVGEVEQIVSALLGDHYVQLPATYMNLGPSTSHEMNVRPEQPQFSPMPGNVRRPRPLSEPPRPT
Activated CDC42 kinase 1 (Homo sapiens), sequence (Q07912 whole entry, looked up): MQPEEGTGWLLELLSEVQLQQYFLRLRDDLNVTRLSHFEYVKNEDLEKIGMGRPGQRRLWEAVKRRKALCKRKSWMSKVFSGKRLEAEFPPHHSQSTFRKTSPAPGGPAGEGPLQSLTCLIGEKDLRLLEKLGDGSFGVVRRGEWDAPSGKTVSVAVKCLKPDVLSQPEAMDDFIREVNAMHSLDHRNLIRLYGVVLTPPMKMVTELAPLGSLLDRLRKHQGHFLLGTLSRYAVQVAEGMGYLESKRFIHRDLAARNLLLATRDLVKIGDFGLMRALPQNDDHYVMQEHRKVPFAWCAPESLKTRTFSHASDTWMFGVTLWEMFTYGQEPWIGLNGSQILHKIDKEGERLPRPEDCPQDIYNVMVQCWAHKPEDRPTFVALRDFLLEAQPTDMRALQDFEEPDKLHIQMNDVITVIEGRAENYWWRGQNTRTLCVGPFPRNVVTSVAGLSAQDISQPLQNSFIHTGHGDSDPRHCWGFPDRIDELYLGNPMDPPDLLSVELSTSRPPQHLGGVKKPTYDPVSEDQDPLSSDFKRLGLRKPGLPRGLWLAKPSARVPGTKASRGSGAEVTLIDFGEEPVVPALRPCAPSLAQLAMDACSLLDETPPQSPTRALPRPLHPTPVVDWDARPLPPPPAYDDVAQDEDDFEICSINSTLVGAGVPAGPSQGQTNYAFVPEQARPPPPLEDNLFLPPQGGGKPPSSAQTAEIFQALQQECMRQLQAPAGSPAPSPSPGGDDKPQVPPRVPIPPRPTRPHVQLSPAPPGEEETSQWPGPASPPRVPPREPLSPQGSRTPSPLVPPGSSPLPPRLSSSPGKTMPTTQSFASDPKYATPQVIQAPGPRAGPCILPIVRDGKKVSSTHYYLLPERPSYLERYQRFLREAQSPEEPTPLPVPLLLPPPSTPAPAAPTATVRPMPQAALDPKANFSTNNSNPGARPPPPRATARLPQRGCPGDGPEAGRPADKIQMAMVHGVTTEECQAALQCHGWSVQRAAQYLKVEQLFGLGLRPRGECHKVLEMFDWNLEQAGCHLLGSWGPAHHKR
Angiopoietin-1 receptor (Homo sapiens), sequence (Q02763 whole entry): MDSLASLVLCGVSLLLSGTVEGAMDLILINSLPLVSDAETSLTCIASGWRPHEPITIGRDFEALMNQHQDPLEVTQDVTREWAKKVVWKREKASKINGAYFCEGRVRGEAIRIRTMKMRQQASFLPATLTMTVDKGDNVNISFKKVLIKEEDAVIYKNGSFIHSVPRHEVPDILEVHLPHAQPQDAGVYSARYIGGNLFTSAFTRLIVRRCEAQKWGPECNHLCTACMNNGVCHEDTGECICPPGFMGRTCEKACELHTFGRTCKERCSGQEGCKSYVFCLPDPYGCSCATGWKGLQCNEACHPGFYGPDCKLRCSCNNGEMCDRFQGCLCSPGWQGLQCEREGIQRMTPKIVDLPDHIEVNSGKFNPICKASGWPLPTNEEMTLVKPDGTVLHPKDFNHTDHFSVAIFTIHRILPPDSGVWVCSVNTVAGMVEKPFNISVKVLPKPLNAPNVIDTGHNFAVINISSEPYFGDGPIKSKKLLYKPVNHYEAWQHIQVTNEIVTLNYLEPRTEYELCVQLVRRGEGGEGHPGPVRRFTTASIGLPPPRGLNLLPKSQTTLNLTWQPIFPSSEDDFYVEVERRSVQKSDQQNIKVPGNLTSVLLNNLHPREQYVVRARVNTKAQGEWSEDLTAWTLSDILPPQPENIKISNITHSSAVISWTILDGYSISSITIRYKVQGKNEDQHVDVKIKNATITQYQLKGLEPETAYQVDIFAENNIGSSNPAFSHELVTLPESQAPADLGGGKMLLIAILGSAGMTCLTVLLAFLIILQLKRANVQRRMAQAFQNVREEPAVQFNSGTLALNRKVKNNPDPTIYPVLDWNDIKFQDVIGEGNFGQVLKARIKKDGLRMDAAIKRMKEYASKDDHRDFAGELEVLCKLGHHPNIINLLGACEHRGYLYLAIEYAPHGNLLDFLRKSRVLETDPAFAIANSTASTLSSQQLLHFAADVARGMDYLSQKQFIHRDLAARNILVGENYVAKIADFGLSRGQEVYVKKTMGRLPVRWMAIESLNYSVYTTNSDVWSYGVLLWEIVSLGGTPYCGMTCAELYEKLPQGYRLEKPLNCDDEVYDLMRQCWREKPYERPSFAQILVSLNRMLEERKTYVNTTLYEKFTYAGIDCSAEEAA
Proto-oncogene tyrosine-protein kinase Src (Homo sapiens), sequence (P12931 2-536 limits assumed): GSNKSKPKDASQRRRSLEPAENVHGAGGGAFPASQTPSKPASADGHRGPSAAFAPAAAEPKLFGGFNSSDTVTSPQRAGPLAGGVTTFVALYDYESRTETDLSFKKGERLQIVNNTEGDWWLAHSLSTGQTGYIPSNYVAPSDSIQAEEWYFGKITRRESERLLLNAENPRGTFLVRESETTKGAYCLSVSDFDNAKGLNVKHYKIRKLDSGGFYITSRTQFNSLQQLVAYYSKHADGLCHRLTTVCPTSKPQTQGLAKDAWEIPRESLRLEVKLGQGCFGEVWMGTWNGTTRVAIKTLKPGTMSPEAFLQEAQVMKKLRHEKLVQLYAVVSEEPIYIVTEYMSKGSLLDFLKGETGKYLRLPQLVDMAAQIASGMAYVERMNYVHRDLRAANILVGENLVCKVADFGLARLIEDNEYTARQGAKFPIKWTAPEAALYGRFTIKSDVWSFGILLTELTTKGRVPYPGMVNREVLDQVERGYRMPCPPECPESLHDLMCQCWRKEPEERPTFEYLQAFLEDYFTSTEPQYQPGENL
Tyrosine-protein kinase Srms (Homo sapiens), sequence (Q9H3Y6 whole entry): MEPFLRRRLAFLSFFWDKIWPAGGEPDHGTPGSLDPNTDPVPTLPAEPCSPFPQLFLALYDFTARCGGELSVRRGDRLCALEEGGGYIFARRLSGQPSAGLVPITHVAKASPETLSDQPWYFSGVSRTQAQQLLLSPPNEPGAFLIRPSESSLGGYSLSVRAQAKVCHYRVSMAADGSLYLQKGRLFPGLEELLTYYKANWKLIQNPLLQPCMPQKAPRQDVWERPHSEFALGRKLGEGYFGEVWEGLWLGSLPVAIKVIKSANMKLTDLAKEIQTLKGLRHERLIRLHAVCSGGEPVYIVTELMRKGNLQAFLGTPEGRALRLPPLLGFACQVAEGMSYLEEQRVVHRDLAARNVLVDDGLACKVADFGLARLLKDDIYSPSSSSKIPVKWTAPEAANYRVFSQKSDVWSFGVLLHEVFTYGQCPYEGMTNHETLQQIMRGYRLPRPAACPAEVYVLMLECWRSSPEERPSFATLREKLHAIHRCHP

Compound	inhibition [1] [%]	inhibition [2] [%]	inhibition [3] [%]	inhibition [4] [%]	inhibition [5] [%]	inhibition [6] [%]	inhibition [7] [%]	inhibition [8] [%]	inhibition [9] [%]	inhibition [10] [%]	inhibition [11] [%]	inhibition [12] [%]	inhibition [13] [%]	inhibition [14] [%]	inhibition [15] [%]	inhibition [16] [%]	inhibition [17] [%]	inhibition [18] [%]	inhibition [19] [%]	inhibition [20] [%]
COc1cc(/C=N/Nc2ncnc3[nH]ncc23)ccc1O	80.9	-1.46	17	5.97	27	27.9	83.2	-0.95	6.55	-7.54	14.2	8.19	38.6	2.16	9.2	4.02	18.9	1.76	8.52	2.3
CCn1cc(-c2ccnc3[nH]ccc23)c(-c2cccc(NC(=O)Nc3ccc(OCc4ccccc4)cc3)c2)n1	11.9	-0.2	23.8	1.33	0.45	1.17	6.43	-1.11	-1.61	-1.9	-2.75	-0.28	0.98	-0.17	6.2	1.05	11.2	-0.68	2.63	-1.48
Cc1cccc2c1NC(=O)/C2=N\Nc1ccc(S(N)(=O)=O)cc1	18.8	4.93	2.48	2.26	1.51	4.47	6.45	-0.7	-2.11	3.45	-1.74	5.22	7.22	1.65	1.24	2.15	5.82	1.06	1.59	4.96
O=S(=O)(CCNCc1ccc(-c2ccc3ncnc(Nc4ccc(OCc5cccc(F)c5)c(Cl)c4)c3c2)o1)c1ccccc1	15.4	1.71	2.9	4.44	6.24	9.13	8.52	-1.84	-3.16	-4.56	-4.14	1.85	5.02	5.73	8.7	4.16	22.3	2.38	1.4	2.46
CC(=O)NCc1cccc(C#Cc2cncnc2Nc2ccc(OCc3cccc(F)c3)c(Cl)c2)c1	3.42	5.44	5.62	3.92	4.54	0.53	2.01	0.33	-1.05	-2.37	2.55	0.58	0.89	0.95	4.38	-1.56	-1.3	-0.45	-0.03	1.25
CCn1c(-c2nonc2N)nc2ccccc21	3.18	1.17	2.21	9.11	15.9	11.4	6.84	1.09	2.1	0.68	0.1	3.65	7.35	0.56	-0.01	2.77	4.19	1.12	2.47	3.39
